Assay results published in PubChem BioAssay (EPA / NIEHS).
“And” between values parts separate entries of the source, which are not always exact repeats. Equal values may be shown once. Records with an inconclusive call do not appear. The source made the active and inactive calls. The calls were made as follows, unless noted: active = hit-call score of the fitted dose curve at least 0.9, where 1 is the maximum; inconclusive = response in the unintended direction; inactive = score below 0.9.

The molecules below were run against human Peroxisome Proliferator-activated Receptor alpha (PPARa), PPARA (gene 5465) (UniProt Q07869) (assay: ATG_PPARa_TRANS: Attagene TRANS-FACTORIAL HepG2 Assay for human Peroxisome Proliferator-activated Receptor alpha (PPARa) (AID 2283001)). Conditions: not given.
Outline: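 Reporter transcripts from GAL4-UAS units in transfected HepG2 were quantified 24 h after dosing. Detection used reverse transcription, PCR, fluorescent primer extension and capillary electrophoresis, with DMSO as baseline.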

Chain of human Peroxisome Proliferator-activated Receptor alpha (PPARa), PPARA (gene 5465) (Q07869 whole entry, looked up, the tested form may be a part): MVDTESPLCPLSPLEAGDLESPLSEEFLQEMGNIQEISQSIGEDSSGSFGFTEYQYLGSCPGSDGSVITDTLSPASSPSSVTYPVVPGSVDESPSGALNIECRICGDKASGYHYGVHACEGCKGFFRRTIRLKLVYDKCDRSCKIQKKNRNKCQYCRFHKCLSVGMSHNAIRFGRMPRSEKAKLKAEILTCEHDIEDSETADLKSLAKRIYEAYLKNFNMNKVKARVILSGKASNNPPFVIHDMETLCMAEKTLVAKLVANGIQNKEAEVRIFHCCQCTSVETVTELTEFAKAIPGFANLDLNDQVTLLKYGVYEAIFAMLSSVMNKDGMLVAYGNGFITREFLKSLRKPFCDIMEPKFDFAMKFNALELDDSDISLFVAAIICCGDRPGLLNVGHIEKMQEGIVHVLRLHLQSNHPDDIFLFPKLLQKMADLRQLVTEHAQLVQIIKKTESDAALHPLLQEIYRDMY

SMILES | outcome
N#Cc1cscn1 | inactive
C#CC(C)(O)CC(C)C (stereo unspecified) | inactive
BrCc1cccc(Oc2ccccc2)c1 | inactive
COC(=O)c1ccc(OC)cc1 | inactive
Nc1c(S(=O)(=O)O)cc(Br)c2c1C(=O)c1ccccc1C2=O | inactive
CC(=O)O[C@@H]1CC2CCC1(C)C2(C)C (stereo partly specified) | inactive
CC/C=C\CCOC(=O)CC | inactive
ON=C1CCCCC1 | inactive
CCCCCCCCCC(=O)OC | inactive
OCc1cccc(Oc2ccccc2)c1 | inactive
CC(=O)CC(=O)Nc1ccc(C)cc1C | inactive
CCCCCCOC(=O)C(C)C | inactive
CC=CC=CCOC(=O)C(C)C | inactive
CC(=O)C(C)O (stereo unspecified) | inactive
CCC(C)=O | inactive
COCCOCCOCCO | inactive
CCC(=O)OCCOc1ccccc1 | inactive
COS(=O)(=O)O | inactive
CC=Cc1ccc(OC)c(OC)c1 | inactive
O=C(CS)OCCOC(=O)CS | inactive

The molecules below were run against human Peroxisome Proliferator-activated Receptor delta (PPARd), PPARD (gene 5467) (UniProt Q03181) (assay: ATG_PPARd_TRANS: Attagene TRANS-FACTORIAL HepG2 Assay for human Peroxisome Proliferator-activated Receptor delta (PPARd) (AID 2283002)). Conditions: not given.
Outline: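 Read-out is induced reporter mRNA, quantified by RT-PCR with fluorescent labelling and capillary electrophoresis after 24 h dosing. Cells are HepG2 transiently carrying multiple GAL4-UAS reporter units driven by exogenous NR-GAL4 chimeras; DMSO serves as baseline.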

Chain of human Peroxisome Proliferator-activated Receptor delta (PPARd), PPARD (gene 5467) (Q03181 whole entry, looked up, the tested form may be a part): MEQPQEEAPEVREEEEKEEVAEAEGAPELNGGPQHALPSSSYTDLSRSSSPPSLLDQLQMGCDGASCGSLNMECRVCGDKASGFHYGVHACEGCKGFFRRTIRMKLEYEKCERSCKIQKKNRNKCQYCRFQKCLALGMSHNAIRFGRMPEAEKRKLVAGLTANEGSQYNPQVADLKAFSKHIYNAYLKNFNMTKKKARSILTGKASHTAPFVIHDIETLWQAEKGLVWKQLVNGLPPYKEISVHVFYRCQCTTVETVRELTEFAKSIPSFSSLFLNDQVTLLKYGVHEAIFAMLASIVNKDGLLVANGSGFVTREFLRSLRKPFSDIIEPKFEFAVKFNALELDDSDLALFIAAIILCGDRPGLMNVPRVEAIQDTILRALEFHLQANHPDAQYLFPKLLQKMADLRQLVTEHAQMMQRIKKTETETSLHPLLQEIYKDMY

SMILES | outcome
C[N+](C)(C)CCCCCC[N+](C)(C)C | inactive
CCCCCCCC(=O)OCCCCCC | inactive
C=CC(C)C#N (stereo unspecified) | inactive
CCN(CC)C(=O)N(CC)CC | inactive
CCOC(=O)CN | inactive
O=C1OC[C@H](Cc2cccc(O)c2)[C@H]1Cc1cccc(O)c1 | inactive
CCCCC1CCC(O)CC1 (stereo unspecified) | inactive
CC1(C)C2=CCCC(C)(C)[C@]23CC[C@H]1C3 | inactive
CC1=C(Br)C(=O)C(Br)=C/C1=C(/c1ccccc1S(=O)(=O)O)c1cc(Br)c(O)c(Br)c1C | inactive
CC1CCC(C(C)C)C(O)C1 (stereo unspecified) | inactive
CS(=O)(=O)OCCCCOS(C)(=O)=O | inactive
CC(C)(N=C=O)c1cccc(C(C)(C)N=C=O)c1 | inactive
CCOc1ccc(N=Nc2ccc(C=Cc3ccc(N=Nc4ccc(OCC)cc4)cc3S(=O)(=O)O)c(S(=O)(=O)O)c2)cc1 | inactive
CCOC(=O)C(C#N)=C(c1ccccc1)c1ccccc1 | inactive
COc1cc(C(C)C)ccc1C | inactive
CC(=O)c1c(C)c([N+](=O)[O-])c(C(C)(C)C)c([N+](=O)[O-])c1C | inactive
CC1(C)CCC[C@]2(C)[C@H]3CCO[C@]3(C)CC[C@@H]12 | inactive
Clc1cc(Cl)c(-c2c(Cl)c(Cl)cc(Cl)c2Cl)cc1Cl | inactive

Each molecule was assayed on Intercellular Adhesion Molecule 1 (ICAM1), ICAM1 (gene 3383) (assay: BSK_3C_ICAM1: BioMAP Diversity Plus: 3C Assay for Intercellular Adhesion Molecule 1 (ICAM1) Biomarker Activity (AID 2283003; active = hit-call score of the fitted dose curve at least 0.9, where 1 is the maximum; inactive = score below 0.9)). Conditions: primary human endothelial cells (HUVEC); actives raise or lower the signal.
Outline: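 Human vascular endothelial primary cells, 3C conditions, 24 h treatment. ICAM-1 by ELISA.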

SMILES | outcome | AC50
CCN(CC)C(=O)N(CC)CC | inactive | 
O=C1OC[C@H](Cc2cccc(O)c2)[C@H]1Cc1cccc(O)c1 | inactive | 
CC1(C)C2=CCCC(C)(C)[C@]23CC[C@H]1C3 | inactive | 
CS(=O)(=O)OCCCCOS(C)(=O)=O | inactive | 
CC(C)(N=C=O)c1cccc(C(C)(C)N=C=O)c1 | inactive | 
CCOC(=O)C(C#N)=C(c1ccccc1)c1ccccc1 | inactive | 
CC(=O)c1c(C)c([N+](=O)[O-])c(C(C)(C)C)c([N+](=O)[O-])c1C | inactive | 
CC1(C)CCC[C@]2(C)[C@H]3CCO[C@]3(C)CC[C@@H]12 |  | 31.2 µM (active) and 38.9 µM (active)
